Reference: PubChem BioAssay
The source made the active and inactive calls.

Columns and labels:
[1] = small molecules captured by biotinylated probe aFSTL3 – biochemical, small-molecule microarray, fluorescence 635/667, stem cell growth factor project, primary screen (AID 1064); settings: higher = more signal;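 further: measures binding of the biotinylated anti-FSTL3 antibody to printed compounds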
[2] = binders from COS7 lysate, DM2A8 probe, primary screen, torsin A project, cell lysate, small-molecule microarray, fluorescence 635/667 (AID 1065); settings: higher = more signal, COS7 lysate expressing mutant human TOR1A
[3] = small molecules captured by biotinylated probe aFGF2 – biochemical, small-molecule microarray, fluorescence 635/667, stem cell growth factor project, primary screen (AID 1067); settings: higher = more signal;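 further: measures binding of biotinylated aFGF2 protein to printed compounds on slides; z-score merges feature fluorescence and signal-to-noise across triplicate slides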
[4] = small molecules captured by biotinylated probe aFGF10 – biochemical, small-molecule microarray, fluorescence 635/667, stem cell growth factor project, primary screen (AID 1071); settings: higher = more signal;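 further: score merges 667 nm spot intensity and signal to noise from triplicate slides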
[5] = target: Neurogenic locus notch homolog protein 2 (Homo sapiens) (UniProt Q04721); experiment: small molecules binding Notch2 protein – biochemical, small-molecule microarray, 635 nm fluorescence, stem cell growth factors, primary screen (AID 1073); settings: higher = more signal
[6] = target: Pro-neuregulin-1, membrane-bound isoform (Homo sapiens) (UniProt Q02297); experiment: small molecules binding neuregulin-1 protein – biochemical, small-molecule microarray, fluorescence 635/667, psychiatric disease protein project, primary screen (AID 1075); settings: NRG1 binding, 635 nm fluorescence, higher = more signal;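 further: score combines 667 nm spot fluorescence with signal to noise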
Sequence of Pro-neuregulin-1, membrane-bound isoform (Homo sapiens) (Q02297 whole entry, looked up, the tested form may be a part, canonical isoform): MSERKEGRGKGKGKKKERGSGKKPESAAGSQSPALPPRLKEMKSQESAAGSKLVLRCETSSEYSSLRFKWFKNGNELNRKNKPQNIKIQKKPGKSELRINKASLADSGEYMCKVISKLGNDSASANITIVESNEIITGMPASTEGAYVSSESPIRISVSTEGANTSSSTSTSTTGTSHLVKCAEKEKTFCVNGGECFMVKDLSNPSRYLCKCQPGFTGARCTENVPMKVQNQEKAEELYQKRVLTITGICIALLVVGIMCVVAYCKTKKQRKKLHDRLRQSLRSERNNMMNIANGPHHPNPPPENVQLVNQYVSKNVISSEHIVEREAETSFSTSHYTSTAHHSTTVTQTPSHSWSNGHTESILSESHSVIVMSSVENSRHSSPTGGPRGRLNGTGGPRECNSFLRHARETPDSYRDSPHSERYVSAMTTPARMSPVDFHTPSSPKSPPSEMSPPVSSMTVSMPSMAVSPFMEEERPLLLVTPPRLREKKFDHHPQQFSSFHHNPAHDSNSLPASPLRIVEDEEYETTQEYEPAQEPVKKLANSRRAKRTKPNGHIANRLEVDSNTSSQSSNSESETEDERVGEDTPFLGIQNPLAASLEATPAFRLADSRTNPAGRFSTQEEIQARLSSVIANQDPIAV

[7] = test system: Neuregulin-1 EGF-like domain; experiment: small molecules binding NRG1 EGF domain – biochemical, small-molecule microarray, 635 nm fluorescence, primary screen (AID 1081); settings: higher = more signal;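 further: binding of the protein to compounds printed on small-molecule microarray slides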
[8] = FRG1 expression reporter modulators in myotubes – cell-based, C2C12 myotubes, firefly/Renilla luciferase, luminescence, FRG1 inhibition for FSHD, primary screen (AID 1084); settings: FRG1 promoter luciferase, higher = more signal, called active from +8 up or from −8 down
[9] = small molecules captured by biotinylated probe aFST – biochemical, small-molecule microarray, fluorescence 635/667, stem cell growth factor project, primary screen (AID 1086); settings: higher = more signal;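 further: score merges 667 nm fluorescence with signal-to-noise of each printed compound spot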
[10] = binders of probe aHhip on microarray, primary screen, stem cell growth factor project, biochemical, small-molecule microarray, fluorescence 635/667 (AID 1087); settings: higher = more signal;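 further: score merges spot fluorescence at 667nm with spot signal to noise ratio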
[11] = test system: PRMT1 (protein arginine N-methyltransferase 1); experiment: small molecules binding arginine methyltransferase PRMT1 – biochemical, small-molecule microarray, 635 nm fluorescence, primary screen (AID 1088); settings: higher = more signal;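 further: binding of Prmt1 protein to compounds spotted on small-molecule microarray slides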
[12] = growth effects on S. cerevisiae YJM789 – YJM789 clinical isolate, OD600, 24 h, basal, primary screen (AID 1089); settings: higher = more signal, called active from +8 up or from −8 down;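 further: growth of clinical yeast isolate S. cerevisiae YJM 789 seeded 1000 cells per well; test concentration not given here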
[13] = S. pombe growth modifiers, basal conditions – strain 972, OD600, 24 h, no modulator, primary screen (AID 1090);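 further: basal condition with compound alone and no growth modifier present; test concentration not given here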; settings: S. pombe 972 growth, higher = more signal, called active from +8 up or from −8 down
[14] = budding yeast growth modifiers under rapamycin – strain BY4716, OD600, 96 h, primary screen (AID 1091); further: test concentration not given here; settings: S. cerevisiae BY4716 + rapamycin, higher = more signal, called active from +8 up or from −8 down
[15] = target: Torsin-1A-interacting protein 2 (Homo sapiens) (UniProt Q8NFQ8); experiment: small molecules binding lysate-expressed LULL1 – cell lysate, human LULL1 lysate, 635/667 nm fluorescence, primary screen (AID 1092); settings: small-molecule microarray, hLULL1 lysate binding, 635 nm fluorescence; higher = more signal;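 further: probe is lysate of COS7 cells overexpressing human LULL1; score merges per-feature 667 nm fluorescence with signal-to-noise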
Sequence of Torsin-1A-interacting protein 2 (Homo sapiens) (Q8NFQ8 whole entry, looked up): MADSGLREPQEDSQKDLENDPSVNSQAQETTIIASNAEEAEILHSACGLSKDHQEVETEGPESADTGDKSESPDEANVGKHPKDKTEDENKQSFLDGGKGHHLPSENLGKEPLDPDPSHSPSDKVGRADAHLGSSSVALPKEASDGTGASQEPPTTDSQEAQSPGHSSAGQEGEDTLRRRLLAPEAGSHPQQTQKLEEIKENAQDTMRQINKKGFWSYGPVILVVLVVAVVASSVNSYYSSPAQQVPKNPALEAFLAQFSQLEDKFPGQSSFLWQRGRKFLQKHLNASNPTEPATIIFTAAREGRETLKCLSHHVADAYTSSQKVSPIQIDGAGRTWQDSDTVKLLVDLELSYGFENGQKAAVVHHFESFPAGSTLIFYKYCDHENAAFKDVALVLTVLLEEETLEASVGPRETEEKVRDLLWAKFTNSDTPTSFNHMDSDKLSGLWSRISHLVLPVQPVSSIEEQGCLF

[16] = optical density change of DRC41 E. coli – strain DRC41, OD650, 24 h, E. coli filamentation project, primary screen (AID 1093);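 further: MC1000 strain lacking acrAB efflux and sulA so SOS filamentation is blocked; test concentration not given here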; settings: E. coli DRC41 growth, higher = more signal, called active from +8 up or from −8 down
[17] = probe aLefty2 binding to arrayed compounds – biochemical, biotinylated probe, 635/667 nm fluorescence, primary screen (AID 1094); settings: small-molecule microarray, higher = more signal;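 further: score merges spot fluorescence near 667 nm with spot signal-to-noise ratio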
[18] = test system: Noggin (protein binding on small-molecule microarray); experiment: small molecules binding Noggin protein – biochemical, 635/667 nm fluorescence, primary screen (AID 1095); settings: 635 nm fluorescence, higher = more signal;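 further: score merges 667 nm feature fluorescence with signal to noise over triplicate slides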
[19] = target: Neurogenic locus notch homolog protein 3 (Homo sapiens) (UniProt Q9UM47); experiment: small molecules binding NOTCH3 protein – biochemical, 635/667 nm fluorescence, primary screen (AID 1096); settings: small-molecule microarray, 635 nm fluorescence, higher = more signal
Sequence of Neurogenic locus notch homolog protein 3 (Homo sapiens) (Q9UM47 whole entry, looked up): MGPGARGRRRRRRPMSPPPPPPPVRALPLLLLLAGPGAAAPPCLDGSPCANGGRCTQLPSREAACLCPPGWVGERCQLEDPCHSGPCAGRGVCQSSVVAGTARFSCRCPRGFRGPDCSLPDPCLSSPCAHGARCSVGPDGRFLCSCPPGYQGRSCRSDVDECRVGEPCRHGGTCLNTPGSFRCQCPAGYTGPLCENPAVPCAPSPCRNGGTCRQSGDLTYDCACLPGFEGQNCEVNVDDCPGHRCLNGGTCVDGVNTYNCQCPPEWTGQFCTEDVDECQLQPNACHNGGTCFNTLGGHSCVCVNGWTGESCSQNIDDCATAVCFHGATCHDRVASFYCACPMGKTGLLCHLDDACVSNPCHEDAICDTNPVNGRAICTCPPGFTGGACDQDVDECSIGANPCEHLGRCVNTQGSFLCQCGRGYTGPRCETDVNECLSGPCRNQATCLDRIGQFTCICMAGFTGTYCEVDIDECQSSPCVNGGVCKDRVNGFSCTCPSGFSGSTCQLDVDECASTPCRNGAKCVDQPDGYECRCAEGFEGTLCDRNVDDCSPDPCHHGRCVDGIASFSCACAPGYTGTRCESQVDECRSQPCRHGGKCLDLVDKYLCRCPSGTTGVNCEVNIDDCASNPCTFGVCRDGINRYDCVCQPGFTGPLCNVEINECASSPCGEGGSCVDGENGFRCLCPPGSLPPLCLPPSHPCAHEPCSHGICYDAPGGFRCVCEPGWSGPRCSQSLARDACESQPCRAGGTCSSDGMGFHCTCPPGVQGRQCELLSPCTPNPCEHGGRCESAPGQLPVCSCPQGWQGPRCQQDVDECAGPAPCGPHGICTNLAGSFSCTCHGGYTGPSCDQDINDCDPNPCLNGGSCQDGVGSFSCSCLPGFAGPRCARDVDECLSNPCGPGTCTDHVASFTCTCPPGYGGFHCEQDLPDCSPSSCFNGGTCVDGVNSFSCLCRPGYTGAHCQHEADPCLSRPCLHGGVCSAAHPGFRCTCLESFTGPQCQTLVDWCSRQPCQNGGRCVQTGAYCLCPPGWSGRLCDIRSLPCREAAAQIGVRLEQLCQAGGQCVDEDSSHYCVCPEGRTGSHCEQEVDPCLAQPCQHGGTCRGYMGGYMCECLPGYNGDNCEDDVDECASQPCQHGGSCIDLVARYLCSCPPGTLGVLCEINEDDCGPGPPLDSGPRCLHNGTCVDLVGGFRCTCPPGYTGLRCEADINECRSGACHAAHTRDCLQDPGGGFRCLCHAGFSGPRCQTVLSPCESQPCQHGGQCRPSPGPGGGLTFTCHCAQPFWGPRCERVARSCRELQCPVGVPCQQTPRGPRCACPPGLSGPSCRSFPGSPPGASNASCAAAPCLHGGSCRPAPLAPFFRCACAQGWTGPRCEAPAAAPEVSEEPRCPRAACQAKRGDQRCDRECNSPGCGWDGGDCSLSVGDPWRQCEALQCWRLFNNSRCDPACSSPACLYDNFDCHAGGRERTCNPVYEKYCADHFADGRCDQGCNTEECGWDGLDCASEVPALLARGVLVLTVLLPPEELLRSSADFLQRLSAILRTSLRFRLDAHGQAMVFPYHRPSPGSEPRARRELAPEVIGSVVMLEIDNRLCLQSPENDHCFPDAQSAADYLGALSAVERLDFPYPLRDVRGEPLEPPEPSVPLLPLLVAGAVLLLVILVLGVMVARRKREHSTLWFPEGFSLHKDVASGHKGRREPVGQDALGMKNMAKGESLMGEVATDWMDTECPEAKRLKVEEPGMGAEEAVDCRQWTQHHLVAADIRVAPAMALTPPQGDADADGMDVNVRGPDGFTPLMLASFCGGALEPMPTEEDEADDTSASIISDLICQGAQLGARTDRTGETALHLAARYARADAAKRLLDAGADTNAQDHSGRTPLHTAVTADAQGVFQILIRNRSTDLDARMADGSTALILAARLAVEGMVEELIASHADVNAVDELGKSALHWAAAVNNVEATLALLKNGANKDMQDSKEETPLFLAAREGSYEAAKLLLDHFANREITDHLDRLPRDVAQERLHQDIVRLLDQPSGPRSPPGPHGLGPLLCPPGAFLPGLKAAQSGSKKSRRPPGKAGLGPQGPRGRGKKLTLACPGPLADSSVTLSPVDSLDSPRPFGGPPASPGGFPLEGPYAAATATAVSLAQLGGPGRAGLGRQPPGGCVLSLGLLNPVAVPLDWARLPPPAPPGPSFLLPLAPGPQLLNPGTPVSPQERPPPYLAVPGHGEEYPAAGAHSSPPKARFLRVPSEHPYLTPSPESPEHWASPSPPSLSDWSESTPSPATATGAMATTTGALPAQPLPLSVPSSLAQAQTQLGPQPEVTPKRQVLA

[20] = probe aEGFR binding to arrayed compounds – biochemical, biotinylated probe, 635/667 nm fluorescence, primary screen (AID 1097); settings: small-molecule microarray, higher = more signal;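 further: probe is a biotinylated anti-EGFR antibody binding compounds printed on slides; score combines fluorescence near 667 nm and signal to noise of each spot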

SMILES | composite z-score [1] | composite z-score [2] | composite z-score [3] | composite z-score [4] | composite z-score [5] | composite z-score [6] | composite z-score [7] | z-score [8] | composite z-score [9] | composite z-score [10] | composite z-score [11] | z-score [12] | z-score [13] | z-score [14] | composite z-score [15] | z-score [16] | composite z-score [17] | composite z-score [18] | composite z-score [19] | composite z-score [20]
COC(=O)[C@@]1(Cc2ccc(F)cc2)[C@H]2c3cc(C(=O)N4CCCC4)n(Cc4cccc5ccccc45)c3C[C@H]2CN1C(=O)c1ccccc1 | 0.242 | 0.312 | 0.148 | 0.62 | 1.57 | 2.16 | 1.35 | 0.272 (inactive) | 0.558 | 0.762 | 0.187 | 0.0247 (inactive) | 0.702 (inactive) | 0.307 (inactive) | 3.85 | -1.48 (inactive) | 0.698 | -0.275 | 0.941 | 0.245
COC(=O)[C@@]1(Cc2ccccc2)N=C(c2ccc(OCCCO)cc2)O[C@H]1c1ccccc1N=[N+]=[N-] | 0.454 | 2.86 | -0.0667 | 0.123 | 0.784 | 0.657 | 1.33 | 3.69 (inactive) | 0.0183 | -0.201 | 1.49 | 0.288 (inactive) | -2.2 (inactive) | 5.8 (inactive) | 1.35 | 0.319 (inactive) | 0.0484 | 0.884 | 0.802 | -0.0953
[N-]=[N+]=NCc1ccccc1C[C@@]1(C(=O)N2CCOCC2)N=C(c2ccc(OCCCO)cc2)O[C@@H]1c1ccccc1CN=[N+]=[N-] | 0.998 | 0.232 | 0.266 | 1.01 | 1.52 | 1.91 | 1.37 | -3.63 (inactive) | 1.57 | 0.156 | 1.58 | 0.466 (inactive) | -0.559 (inactive) | 28 (active) | 3.28 | 0.291 (inactive) | 0.743 | 0.631 | 0.967 | 0.662
COCCOC(=O)N1C(=O)[C@@]2(c3cc(C#CC4(O)CCCCCC4)ccc31)[C@H](C(=O)N1CCCCCCC1)[C@H]1C(=O)O[C@H](c3ccccc3)[C@H](c3ccccc3)N1[C@@H]2c1ccccc1OCCO | 2.49 | 0.859 | 0.249 | 0.298 | 1.25 | 1.17 | 1.28 | 0.25 (inactive) | 2.2 | 1.04 | 1.48 | 1.41 (inactive) | -1.07 (inactive) | 3.73 (inactive) | 3.22 | 0.431 (inactive) | 0.911 | 1.55 | 1.05 | 0.495
COC(=O)C1=CC(CCCO)=CC(C2CC2)N(Cc2sc3ccccc3c2Cl)C=C1C(=O)OC (stereo not given) | -0.0356 | 0.43 | 0.0216 | 0.889 | 1.44 | 1.98 | 1.08 | -1.73 (inactive) | 1.1 | -0.266 | 1.54 | 0.258 (inactive) | -3.05 (inactive) | -1.55 (inactive) | 3.36 | 0.404 (inactive) | 0.198 | 0.346 | 1.16 | 0.0746
O=C1[C@]2(CO)C=C(Br)[C@@H](C[C@@H]2c2ccccc2)[C@@]12CO2 | -0.333 | -0.61 | -0.0507 | -0.0238 | 0.0861 | 0.251 | 0.245 | 1.2 (inactive) | -0.0624 | -0.134 | -0.756 | -0.904 (inactive) | -3.06 (inactive) | -0.666 (inactive) | -0.556 | 0.0737 (inactive) | -0.227 | 0.0401 | 0.224 | -0.0828
CN(C)C(=O)[C@]1(CCC(=O)OC(C)(C)C)N=C(c2ccc(OCCCO)cc2)O[C@@H]1c1ccccc1N=[N+]=[N-] | 0.542 | 1.78 | 0.147 | 1.2 | 1.36 | 2.01 | 1.45 | 3.22 (inactive) | 1.43 | -0.0867 | 1.54 | 1.1 (inactive) | 0.626 (inactive) | 0.0958 (inactive) | 3.78 | 0.515 (inactive) | 0.17 | 0.245 | 0.684 | 0.11
COCC1=C2[C@@H](CCc3ccccc3)OB(O)C[C@@H]2[C@@H]2C(=O)N(Cc3ccccc3)C(=O)[C@@H]2C1 | -0.505 | -0.138 | -0.0419 | 0.135 | -0.0585 | 0.0327 | -0.0593 | -3.66 (inactive) | -0.492 | -0.201 | 0.229 | -0.471 (inactive) | -1.22 (inactive) | -0.37 (inactive) | 0.295 | -0.715 (inactive) | -0.155 | 0.198 | -0.0497 | -0.132
COc1cc(CO)ccc1OC(C)=O | -0.651 | 0.336 | -0.0279 | 0.28 | 0.382 | 0.34 | 0.707 | -0.847 (inactive) | 0.195 | 0.122 | 0.657 | -2.07 (inactive) | -1.44 (inactive) | -0.377 (inactive) | 0.0135 | 1.14 (inactive) | -0.332 | 0.601 | 0.317 | -0.112
C=CCOC(=O)[C@H]1[C@@H]2C(=O)O[C@@H](c3ccccc3)[C@@H](c3ccccc3)N2[C@@H](c2ccc(OCCOC(=O)[C@@H]3C[C@@H]4C(=O)NCC(=O)N4[C@@H]3c3ccc(O)cc3)cc2)[C@]12C(=O)Nc1ccccc12 | -0.214 | 0.454 | -0.0296 | 0.515 | -0.111 | -0.373 | 1.26 | -1.27 (inactive) | -0.112 | -0.0237 | 1.56 | -4.85 (inactive) | -0.234 (inactive) | 1.47 (inactive) | 2.35 | 2.36 (inactive) | -0.153 | 1.81 | 1.12 | -0.0828
